Data from PubChem BioAssay (NCATS).
Records with an inconclusive call do not appear. Active and inactive are the calls of the source. Calls follow the shape of the dose curve; as a rule, active = well fitted inhibition curve with a large enough effect; inconclusive = small, poorly fitted or top-dose-only effect; inactive = flat fitted curve, though single readings scatter.

Key:
Assay in all cases: qHTS profiling for inhibitors of Plasmodium falciparum proliferation (AID 504749); also: nearly all actives have a fitted effect of over 60% in size
Settings in all cases: P. falciparum in erythrocytes, SYBR Green DNA, 72 h; series mostly up to 28.7 µM
[1] = test system: CP269
How it was run: (§1)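 Parasite proliferation within erythrocytes, 72 h exposure. Endpoint: SYBR Green I fluorescence after overnight lysis at room temperature. Controls: 0.29 uM artemisinin, DMSO.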

[2] = test system: CP286
How it was run: as §1

[3] = test system: CP291
How it was run: as §1

[4] = test system: CP305
How it was run: as §1

[5] = test system: CP315
How it was run: as §1

[6] = test system: CP325
How it was run: as §1

[7] = test system: CP329
How it was run: as §1

[8] = test system: CP335
How it was run: as §1

[9] = test system: DFO2036
How it was run: as §1

[10] = test system: CP297
How it was run: as §1

Measured: Potency
Potency is read from the fitted curve at half-maximal effect.

CC(C)NC[C@H](O)COc1ccc(CC(N)=O)cc1
not listed: [10]
inactive: all other assays above

CC(O)C(O)[C@H]1CNc2nc(N)[nH]c(=O)c2N1 (stereo not given in full)
inactive: all assays above

CN1C2CCC1CC(OC(c1ccccc1)c1ccccc1)C2 (stereo not given)
inactive: [5] | [7]

CCCCCCCCCCCCCCC[C@H](O)[C@H](N)CO
inactive: all assays above

CCCCCCCCCCCCCCCCCCOC[C@H](COP(=O)([O-])OCC[N+](C)(C)C)OC
inactive: all assays above

c1ccc(C2CN3CCSC3=N2)cc1 (stereo not given)
inactive: [5]
active: [6] 16.9 µM | [8] 5.36 µM | [9] 6.31 µM
